Bioassay records from PubChem BioAssay.
A selection: hits, their analogues and other compounds. The true share with any hit is near 1.4%.
Vif-A3G inh – blocks the Vif interaction with human APOBEC3G; Q9HC16; HeLa A3G-eYFP + Vif (tagged APOBEC3G with the HIV-1 protein that degrades it), YFP fluorescence, overnight; Potency, µM (titrated, usually from 46.1 µM), actives largely listed as inhibitors; 0.076% of 410,000 active; further: nearly all actives have a fitted effect of over 60% in size
Target sequence (Q9HC16 whole entry, looked up): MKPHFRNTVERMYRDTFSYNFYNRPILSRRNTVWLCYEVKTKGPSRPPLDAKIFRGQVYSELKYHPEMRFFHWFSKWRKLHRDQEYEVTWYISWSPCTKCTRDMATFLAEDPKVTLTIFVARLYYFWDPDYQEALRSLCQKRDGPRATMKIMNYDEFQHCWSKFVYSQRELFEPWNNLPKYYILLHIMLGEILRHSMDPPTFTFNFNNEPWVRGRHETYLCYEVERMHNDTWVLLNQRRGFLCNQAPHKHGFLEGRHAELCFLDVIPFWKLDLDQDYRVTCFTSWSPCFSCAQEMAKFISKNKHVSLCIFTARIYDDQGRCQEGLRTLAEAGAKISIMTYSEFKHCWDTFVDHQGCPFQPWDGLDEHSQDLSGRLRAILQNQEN
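Read-out is eYFP fluorescence (Ex 488/Em 500-530) from Vif-expressing HeLa A3G-eYFP cells; more signal means A3G escaped Vif-mediated degradation. Cells plated overnight, compound pinned in, incubated overnight at 37 deg C.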
12-LOX inh – ALOX12 (human) lipoxygenase inhibition. purified 12hLO, xylenol orange hydroperoxide absorbance. AID 1671190. P18054. 1.1% of 580,000 active. Potency, µM (top dose mostly 108 µM), most hits filed as inhibitors
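Hydroperoxide product was detected by ferrous iron/xylenol orange as the 573 to 405 nm absorbance ratio. Arachidonic acid at 40 uM (final) was turned over for 30 min at room temperature by 150 nM human 12hLO, pH 7.0 Hepes buffer, after 15 min compound preincubation.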
ASM inhibitor – blocks human secretory acid sphingomyelinase; placental ASM, HMU-PC fluorogenic substrate, 60 min; Potency, µM (series often up to 57.5 µM), most hits filed as inhibitors; P17405; 0.006% of 340,000 active
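qHTS format. ASM enzyme prepared from human placenta hydrolyses the fluorogenic substrate HMU-PC0 (9 uM final) over 60 min at 37 °C after a 10 min compound preincubation.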
PTAP TSG101 blk – blocks PTAP/TSG101 interaction to inhibit HIV-1 budding; 340,000 tested, under 10 active; Q99816; AID 493005; Potency, µM (series often up to 115 µM), most hits filed as inhibitors; Fluorescence polarization, FITC-PTAP peptide / Tsg101 binding; active means well fitted inhibition curve with a large enough effect in the main read-out, with a control signal flat, not every such curve was filed as active; inconclusive means small, poorly fitted or top-dose-only effect, or effect the other way, or a change in a side signal; inactive means no such curve, though single readings can be large or run the other way
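Tsg101 binding domain (10 uM final) was mixed with compound and a FITC-labeled PTAP peptide (50 nM final) in HEPES pH 7.5 buffer with NaCl, Tween 20, EDTA and TCEP; fluorescence polarization was read after 20 min at r.t.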
Akt phos inh – Akt phosphorylation inhibition | Neuro2A IGF-stimulated pAkt S473 HTRF, 20 min; hits give low values | activity change, % for hits at 50 µM | 0.32% of 360,000 active | AID 651550; in the data active means activity change below about -80%; inconclusive means mostly about -51% to -80%
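Neuro2A cells (4,500/well, DMEM with 0.5% FBS) were treated with compound at a single 50 µM final concentration, stimulated with 6 nM IGF for 20 min at 37 °C, and lysed. Phospho-Akt Ser473 was read by HTRF as 665/615 ratio ×10^4.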
Vif-APOBEC3F blk – Vif-A3F binding inhibition; Potency, µM (series often up to 46.1 µM); AID 602313; HeLa A3F-eYFP + Vif (tagged APOBEC3F with the HIV-1 protein that degrades it), YFP fluorescence increase; 0.2% of 390,000 active; further: nearly all actives have a fitted effect of over 65% in size
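HeLa cells stably expressing Vif plus C-terminally eYFP-tagged A3F were seeded, incubated overnight at 37 deg C, dosed with compound, incubated overnight again at 37 deg C. Yellow fluorescence (Ex 488/Em 500-530) reported blocked Vif-mediated A3F-eYFP degradation.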
Numbers stand for hits; i = inactive; ? = inconclusive; nt = no result given; ! = a repeat was not active. Unless noted, the call rests on the fitted dose curve; in most records, active means well fitted curve in the direction sought with a large enough effect; inconclusive means small, poorly fitted or top-dose-only effect, or another doubt; inactive means no such curve, though single readings can be large; an effect the other way counts as inactive or inconclusive.

SMILES | Vif-A3G inh | 12-LOX inh | ASM inhibitor | PTAP TSG101 blk | Akt phos inh | Vif-APOBEC3F blk
COc1ccc(N2CCN(C(=O)CSc3nnc(-c4cc5ccccc5cc4O)n3C)CC2)cc1 | i | i | i | i | i | i
Clc1cccc(C2Nc3cccc4cccc(c34)N2)c1 | i | 3.5µM | i | i | i | i
CN(C(=O)Nc1ccc(F)cc1F)C(c1ccc(Cl)cc1)c1nccn1C (stereo unspecified) | nt | i | nt | nt | nt | nt
CCNC(=O)NC(=O)C(C)N(C)Cc1ccc(C(F)(F)F)cc1 (stereo unspecified) | nt | i | nt | nt | nt | nt
Cc1cc(C)c2c(N)c(-c3nc4ccccc4[nH]3)sc2n1 | i | i | i | i | i | i
Cc1nnc(N=c2ssnc2Cl)o1 | i | 3.16µM | i | i | i | ?
CC(=O)Nc1ccc(S(=O)(=O)N2CCN(C(C)CCc3ccccc3)CC2)cc1 (stereo unspecified) | i | 5.62µM | i | i | i | i
N#CC(=C(/N)Sc1ccccc1N)/C(C#N)=C(\N)Sc1ccccc1N | nt | 31.6µM! | nt | nt | nt | nt
O=C(CSc1oc(-c2ccccc2)nc1S(=O)(=O)c1ccc(Cl)cc1)c1ccccc1 | i | 7.94µM | nt | nt | nt | i
Cc1cc(C)c(C#N)c(Sc2ccccc2N)n1 | i | i | i | i | i | i
COCCN(Cc1nccs1)C(=O)c1cnc(-c2ccccn2)[nH]c1=O | nt | i | nt | nt | nt | nt
Oc1ccc(N=Cc2ccc(O)c(O)c2)cc1 | ? | nt | i | i | i | i
COC(=O)c1ccc(CNC(=O)c2ccccc2-c2ccccc2)cc1 | nt | i | nt | nt | nt | nt
CN(C)C(CNC(=O)c1cc(=O)c2ccccc2o1)c1cccs1 (stereo unspecified) | nt | i | nt | nt | nt | nt
Cc1cccc(C(=O)NC(=S)N2CCc3ccccc3C2)c1 | i | ? | i | i | i | 8.9µM
CC[C@@]1(C(=O)OC)N[C@H](CN(C)C(=O)COC)[C@@H]2C(=O)N(C)C(=O)[C@@H]21 | i | 5µM | i | i | i | i
CCCCC(=O)NC(=S)Nc1cccc(Cl)c1N1CCCCC1 | i | 35µM | i | i | i | ?
Cc1cc(C)nc(N/N=C/c2sccc2C)n1 | i | i | i | i | i | i
CC1CC(C)CN(C(=O)COC(=O)/C=C/c2ccco2)C1 (stereo unspecified) | i | i | i | i | i | i
Clc1cccc(N/N=C/c2ccncc2)c1 | i | ? | i | i | i | i
Cc1ccc(S(=O)(=O)Nc2ccc(Cl)cc2O)cc1 | nt | 28.2µM | nt | nt | i | nt
O=[N+]([O-])c1cccc(S(=O)(=O)Nc2nc3ccccc3nc2Nc2cccc(S(=O)(=O)N3CCCCC3)c2)c1 | i | ? | i | i | i | i
O=C(CNC1C(=O)Nc2ccccc21)Sc1ccccc1 (stereo unspecified) | i | i | i | i | -111% | i
CN(C)/C=C/C(=O)c1ccc(Oc2ccccc2)cc1 | i | 5µM | i | i | i | i
CCCOc1ccc(/C=C2\SC(=S)N(CC3CCCO3)C2=O)cc1 (stereo unspecified) | i | i | i | i | i | i
SMILES | Vif-A3G inh | 12-LOX inh | ASM inhibitor | PTAP TSG101 blk | Akt phos inh | Vif-APOBEC3F blk
CC1=C[C@@H](CNc2ccccn2)[C@H](C(C)C)C[C@H]1Cc1nnc(-c2ccc(C)cc2)o1 | nt | i | nt | nt | nt | nt
Cc1ccccc1C(=O)OCC1CCC[N+]2(C)CCCCC12 (stereo unspecified) | nt | 28.2µM | nt | nt | nt | nt
CCc1ccc(-c2nn(-c3ccccc3)cc2C2SCC(=O)N2Cc2ccco2)cc1 (stereo unspecified) | i | i | i | i | i | i
O=S(=O)(Nc1nc2ccccc2nc1N1CCc2ccccc2C1)c1ccc(Cl)cc1 | i | i | i | i | i | i
Cn1cccc1/C=N/N1CCN(Cc2cccc3ccccc23)CC1 | i | 17.8µM | i | i | i | i
COc1cccc(CNC(=O)c2ccc(N3CCOCC3)c(NC(=O)Nc3cc(F)ccc3F)c2)c1 | nt | i | nt | nt | nt | nt
Cc1nn2c(c1-c1ccnn1C(C)C)N(Cc1ccc(C(=O)O)s1)CCC2 | nt | 28µM | nt | nt | nt | nt
COc1ccc(-c2nn(-c3ccccc3)cc2/C=N/NC(=S)NC(C)C)cc1OC | i | 35µM | i | i | i | i
Nc1c(C(=O)O)sc2nc(-c3ccccc3)cc(-c3ccc(Cl)cc3)c12 | i | ? | i | ? | i | i
Cc1ccc(C(=O)Nc2sccc2C#N)s1 | nt | 50.1µM | nt | nt | nt | nt
Cc1ccc(C(=O)Nc2ccc(CN3CCN(C)CC3)c(C(F)(F)F)c2)cc1C#Cc1cnc2cccnn12 | nt | 0.344µM | nt | nt | nt | nt
Cc1cccc2cc3c(N)c(C(=O)N4CCOCC4)sc3nc12 | ? | 25µM | i | i | i | 22µM
Cn1c(-c2ccc(-c3ccccc3)cc2)c[nH]c1=S | i | 40µM | i | i | i | i
COC(=O)c1ccc(CNC(=O)CSc2nnc(COc3ccccc3)n2C)o1 | i | i | i | i | -110% | i
Cc1ccc(S(=O)(=O)c2nc(-c3ccco3)oc2SCC(N)=O)cc1 | i | ? | i | i | i | i
O=C(C1=C[C@@H]2[C@H]3C(=O)N(c4cccc(Cl)c4)C(=O)[C@H]3[C@@H](C(=O)c3ccc(Cl)cc3)N2C=C1)c1ccccc1 | i | nt | i | i | i | i
CCOC1CCN(C(=O)c2ccccc2-c2ncc(-c3ccc(C)cc3)o2)CC1 | nt | i | nt | nt | nt | nt
O=C(c1ccccc1)[C@@H]1[C@@H]2C(=O)N(c3ccc(F)cc3)C(=O)[C@@H]2C2CCCN21 (stereo partly specified) | ? | ? | i | ? | i | i
